# TDP1 cell CPT = qHTS for Inhibitors of human tyrosyl-DNA phosphodiesterase 1 (TDP1): qHTS in cells in presence of CPT. chicken DT40 Tdp1-/-;hTDP1 cells + 20 nM CPT, ATP luminescence, 48 h. Potency, µM (titrated, usually from 46.2 µM), actives largely listed as inhibitors. actives 12% (n = 420,000); further: nearly all actives have a fitted effect of over 55% in size
#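 Chicken DT40 Tdp1-/- cells complemented with human TDP1, 400 cells/well, exposed to compounds plus 20 nM camptothecin for at least 48 h at 37 C; viability read as ATP content by CellTiter-Glo luminescence.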
# IL1B secr inh = qHTS for Inhibitors of Inflammasome Signaling: IL-1-beta AlphaLISA Primary Screen | THP-1 LPS/ATP IL-1B secretion, AlphaLISA, 16 h; active compounds read low | activity change, % at 57.5 µM | AID 743279, 2014 | actives 4.7% (n = 360,000); in the data active means activity change below about -50%; inconclusive means mostly about -30% to -49%
#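 Secreted IL-1B measured by AlphaLISA bead assay after 16 h compound exposure of THP-1 cells; compounds (final up to 57.5 uM) added 1 h before LPS (250 ng/mL) and ATP (1.25 mM) stimulation; lower signal means less secretion.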
# HT1080-NT tox = qHTS for induction of synthetic lethality in tumor cells producing 2HG: qHTS for the HT-1080-NT fibrosarcoma cell line | actives 1.6% (n = 360,000) | HT-1080-NT fibrosarcoma viability, CellTiter-Glo ATP luminescence, 48 h | Potency, µM (titrated, usually from 46.1 µM), hits mostly cytotoxic;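 further: NT is the 2HG producing partner of a matched IDH1 knockdown line; nearly all actives have a fitted effect of over 55% in size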
#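 Read-out is CellTiter-Glo luminescence after 10 minutes at room temperature, following 48 hours' compound treatment of HT-1080-NT cells (750 cells/well, RPMI, 5% FBS, 37 degrees C).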
# 12-LOX inh = Primary qHTS assay for inhibitors of human arachidonate 12S-lipoxygenase (ALOX12): Round 2 | Polyunsaturated fatty acid lipoxygenase ALOX12 (Homo sapiens), P18054 | purified 12hLO, xylenol orange hydroperoxide absorbance | Potency, µM (doses to about 108 µM), most hits filed as inhibitors | actives 1.1% (n = 580,000)
# Target sequence (P18054 whole entry, looked up): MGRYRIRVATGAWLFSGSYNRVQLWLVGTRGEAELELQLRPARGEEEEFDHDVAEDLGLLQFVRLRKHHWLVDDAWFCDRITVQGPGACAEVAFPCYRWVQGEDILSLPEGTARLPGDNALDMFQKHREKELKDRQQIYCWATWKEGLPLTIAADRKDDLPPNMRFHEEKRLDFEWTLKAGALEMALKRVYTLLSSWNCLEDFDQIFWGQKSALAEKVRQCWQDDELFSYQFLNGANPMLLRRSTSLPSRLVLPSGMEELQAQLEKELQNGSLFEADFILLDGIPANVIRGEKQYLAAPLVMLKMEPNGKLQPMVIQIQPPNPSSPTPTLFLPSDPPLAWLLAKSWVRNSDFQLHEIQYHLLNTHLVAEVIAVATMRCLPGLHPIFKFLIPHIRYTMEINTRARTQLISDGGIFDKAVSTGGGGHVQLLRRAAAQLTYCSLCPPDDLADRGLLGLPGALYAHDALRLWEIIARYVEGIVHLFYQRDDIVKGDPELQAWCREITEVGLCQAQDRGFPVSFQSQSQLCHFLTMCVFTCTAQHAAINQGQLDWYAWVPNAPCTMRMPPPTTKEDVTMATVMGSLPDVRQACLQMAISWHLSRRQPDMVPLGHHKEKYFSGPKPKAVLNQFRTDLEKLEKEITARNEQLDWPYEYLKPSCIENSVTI
#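 Purified human 12hLO at 150 nM in 25 mM Hepes, 0.01% Triton X-100, pH 7.0, preincubated 15 min at room temperature with compound. Reaction started with 40 uM arachidonic acid, 30 min at room temperature. Hydroperoxide measured by Fe-xylenol orange, 573/405 nm absorbance ratio.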
# HT1080 IDH1KD tx = qHTS for induction of synthetic lethality in tumor cells producing 2HG: qHTS for the HT-1080-IDH1KD cell line; HT-1080 IDH1 knockdown viability, ATP luminescence, 48 h; Potency, µM (doses to about 46.1 µM), usual class: cytotoxic; actives 2% (n = 360,000); AID 686971, 2013
#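 Using the IDH1-knockdown HT-1080 line run in the same batch and compound series as the NT line, viability after 48 h at 37 °C was determined by CellTiter-Glo luminescence and expressed as % activity.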
# TDP1 cell noCPT = qHTS for Inhibitors of human tyrosyl-DNA phosphodiesterase 1 (TDP1): qHTS in cells in absence of CPT; Potency, µM (series often up to 46.2 µM), hits mostly inhibitors; AID 686978, 2013; DT40 Tdp1-/- hTDP1 cells, no CPT, ATP luminescence, 48 h; actives 15% (n = 420,000); further: nearly all actives have a fitted effect of over 55% in size
#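 Chicken DT40 Tdp1-/- cells complemented with human TDP1, screened without camptothecin (DMSO vehicle only), 400 cells/well. Compounds pin-transferred, cells incubated at 37 °C for at least 48 hr. Growth read as ATP-dependent luminescence (CellTiter-Glo, 30 min at RT).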
# Hits are given with their value; . = inactive; ? = inconclusive; / = not tested or not shown; [ ] = another dose, or the depositor's remark. The full list was thinned out, with hits kept by preference. Unless noted, the call rests on the fitted dose curve; in most records, active means well fitted curve in the direction sought with a large enough effect; inconclusive means small, poorly fitted or top-dose-only effect, or another doubt; inactive means no such curve, though single readings can be large; an effect the other way counts as inactive or inconclusive.
SMILES,TDP1 cell CPT,IL1B secr inh,HT1080-NT tox,12-LOX inh,HT1080 IDH1KD tx,TDP1 cell noCPT
COc1ccc(N(C(=O)CSCC(=O)Nc2cc(C)on2)C(C(=O)NC2CCCCC2)c2ccc(O)c(O)c2)cc1 (stereo not drawn),.,.,.,?,.,?
O=C1C(Cl)=C(NCCCO)C(=O)c2ccccc21,23µM,.,?,.,?,18µM
COc1ccc(S(=O)(=O)N2CCOC23CCN(S(=O)(=O)c2c(C)cc(C)cc2C)CC3)cc1,?,.,.,.,.,16µM
O=C(Oc1ccc(OCc2ccccc2)cc1)c1ccc(F)cc1Cl,/,/,/,.,/,/
CS(=O)(=O)NC1CCN(S(=O)(=O)c2ccsc2C(=O)O)CC1,/,/,/,.,/,/
CCCCC1OC23CCCCC2C(C#N)(C#N)C1(C#N)C(=N)O3 (stereo not drawn),6.5µM,-102,.,.,.,6.5µM
N#Cc1ccc(CN2CCN(C(=O)CCNS(=O)(=O)c3ccc(F)c(F)c3)CC2)cc1,.,.,.[9.24 µM],.,.,.
COc1ccc2cc(C#N)c(NC(C)C)nc2c1,.,.,.,.,.,?
CCOC(=O)[C@]12CCCC=C1N(Cc1ccc(Cl)cc1Cl)C(=O)[C@H](CC(=O)NCc1cccc(C(F)(F)F)c1)C2,14.6µM,-55.2,32.6µM,.,?,18.4µM
Cc1nn(-c2ccccc2)c2nc(C3CC3)cc(C(=O)Nc3ccccc3F)c12,7.3µM,/,/,.,/,5.8µM
COc1ccc(C2Nc3ccccc3C(=O)N2Cc2ccco2)cc1 (stereo not drawn),?,/,/,/,/,13µM
CCC(C(=O)NCCc1cc(OC)ccc1OC)n1nc(C)c2c(C)n(-c3ccccc3)nc2c1=O (stereo not drawn),18µM,/,/,.,/,?
CN(CC(=O)Nc1cccc(F)c1)C(=O)/C=C/c1ccc(S(=O)(=O)N2CCCCCC2)cc1,?,?,.,.,?,?
CC(C)CCN(CC(=O)NCc1ccc(F)cc1)S(=O)(=O)c1ccccc1F,23µM,-80,.,.,.,?
CC1(c2ccccc2)N(Cc2cccnc2)C(=O)OC12CCN(Cc1ccc(F)cc1)CC2 (stereo not drawn),/,/,/,.,/,/
CCOc1ccc(N2CC(c3nc4ccccc4n3CCCOc3ccc(OC)cc3)CC2=O)cc1 (stereo not drawn),?,/,/,.,/,8.2µM
CC(C)(C)c1cc(NC(=O)c2cccc(Br)c2)no1,/,/,/,.,/,/
Cc1ccc(NC(=O)CNc2ccc(OC(C)C)cc2)c(C)c1,?,.,.,.,.,?
O=C(NCC(F)(F)F)C1CCCC(C(=O)NCC(F)(F)F)C1 (stereo not drawn),/,/,/,.,/,/
COc1ccc(C(c2c(C)[nH]n(C(N)=S)c2=O)C(C#N)C#N)cc1 (stereo not drawn),23µM,.,.,?,.,?
CC1CCCCC1NC(=O)c1ccc(Cl)nc1 (stereo not drawn),/,/,/,.,/,/
O=Cc1cc(N=Nc2cccc(C(=O)O)c2)ccc1O,.,.,?,.,14.6µM,?
COc1cccc(CCC(=O)N2CCC(c3n[nH]c(=O)n3-c3ccccc3)CC2)c1,/,/,/,.,/,/
COc1cccc(C(=O)NCc2nnc3cc(-c4nc(C)no4)ccn23)c1,/,/,/,.,/,/
NS(=O)(=O)c1ccc(CCNC(=O)c2cc(S(=O)(=O)N3CCCCC3)ccc2Cl)cc1,.,.,.,.,.,.
SMILES,TDP1 cell CPT,IL1B secr inh,HT1080-NT tox,12-LOX inh,HT1080 IDH1KD tx,TDP1 cell noCPT
Oc1c(CN2CCN(c3ccccc3)CC2)cc(Br)c2cccnc12,5.2µM,.,?,.,?,3.3µM
COc1ccc(Cn2ccc3nc(C)c(C(=O)NCc4ccc(C)cc4)cc3c2=O)cc1,26µM,/,/,.,/,?
CCOc1ccccc1N1CC(c2nc3ccccc3n2CCOc2ccc(OC)cc2)CC1=O (stereo not drawn),?,/,/,.,/,18µM
CC(C)NC(=O)CC(c1ccc(F)cc1)N1Cc2ccccc2C1=O (stereo not drawn),/,/,/,.,/,/
COc1ccccc1CCNC(=O)Cc1c(C)c2cc3c(C(C)(C)C)coc3c(C)c2oc1=O,26µM,/,/,.,/,21µM
CCOc1ccc(-c2nc(CSCC(=O)NCCc3ccccc3)c(C)o2)cc1,?,/,/,.,/,18µM
CC1CN(S(=O)(=O)c2cccc(C(=O)Nc3ccc(N4CCCCC4)cc3)c2)CC(C)O1 (stereo not drawn),.,.,.,.,.,.
COc1cccc(C2=CC(=O)C[C@H](c3ccc(Cl)cc3)C2)c1OC,23µM,?,.,.,.,?
COc1cc(-c2[nH]ncc2CN2CCCCC2c2nccs2)cc(OC)c1OC (stereo not drawn),/,/,/,.,/,/
Cn1c(=O)c2cc(NC(=O)CCc3cccnc3)ccc2n1Cc1ccc(F)cc1,16µM,.,.,.,.,?
O=c1c2ccccc2nc(SCc2cccc(F)c2)n1-c1cccc(S(=O)(=O)N2CCCC2)c1,12µM,.,.,.,.,18µM
COC(=O)Cc1cc(=O)n2[nH]c(C)c(-c3ccccc3)c2n1,.,.,.,.,.,.
COc1cc2c(c(OC)c1OC)-c1c(cc3c(c1OC)OCO3)C[C@H](C)[C@@](C)(O)C2,.,.,.,.,.,.
Cc1ncccc1C(=O)N1CCC(C(=O)N2CCCCCCNC(=O)CC2)CC1,/,/,/,.,/,/
Cc1cc(CS(=O)(=O)Cc2ccc(Cl)c(Cl)c2)on1,/,/,/,.,/,/
C=C1C=C(C)n2ncc(C(=O)Nc3cccc4cnccc34)c2N1,16µM,/,/,/,/,11µM
COc1cc(OC)c(N(C)S(=O)(=O)c2cccc(C(=O)Nc3nccs3)c2)cc1Cl,?,.,.,.,?,18.4µM
COc1ccc(NC(=O)Cc2c(C)c3c(OC)cc(C)cc3oc2=O)cc1,/,/,/,.,/,/
O=C(Cn1nc(C(=O)O)c2ccccc2c1=O)NC(=O)NCc1ccccc1,/,/,/,.,/,/
Cc1ccc2nc3c(cc2c1)c(C)nn3-c1ccccc1,.,.,.,.,.,.
Cc1cc(F)ccc1S(=O)(=O)NCC(c1cccnc1)N1CCc2ccccc21 (stereo not drawn),?,.,.,?,.,16µM
CCOC(=O)c1cnc2c(C)cccc2c1NCCc1ccc(OC)c(OC)c1,16µM,.,.,.,?,23µM

# Screening data from PubChem BioAssay.
